{
  "source": "PubChem BioAssay AID1952",
  "about": "(The Scripps Research Institute Molecular Screening Center, 2009)",
  "note": "About 1,200 (50%) of roughly 2,400 compounds were called active. The set was probably picked from earlier hits. Only a sample is shown. Unmarked numbers belong to inactive results. Rule as the data show it: active = inhibition above about 24%; inactive = the rest.",
  "data": [
    {"biological_target": "Neuropeptides B/W receptor type 1 (Homo sapiens) (UniProt P48145)", "sequence (P48145 whole entry, looked up)": "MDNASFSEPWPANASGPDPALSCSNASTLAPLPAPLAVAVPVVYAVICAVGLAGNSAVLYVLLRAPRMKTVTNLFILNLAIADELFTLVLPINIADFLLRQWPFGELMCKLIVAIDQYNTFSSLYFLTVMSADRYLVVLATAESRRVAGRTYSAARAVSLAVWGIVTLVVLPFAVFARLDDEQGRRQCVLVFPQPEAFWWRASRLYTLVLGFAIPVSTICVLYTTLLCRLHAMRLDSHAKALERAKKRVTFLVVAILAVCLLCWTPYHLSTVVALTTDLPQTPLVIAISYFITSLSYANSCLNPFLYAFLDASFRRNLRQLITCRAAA", "assay": "blockers of human NPBW1 receptor – cell-based, fluorescence, single concentration, confirmation (AID 1952);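 also: stimulated with the GPR7 agonist NPW; 0% = agonist plus vehicle and 100% = vehicle alone without agonist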", "details": "GPR7-expressing cells, calcium fluorescence antagonist mode; at 4.4 µM; hits give high values", "values": [
      {"smiles": "Clc1ccc(C2CC(c3cccs3)n3ncnc3N2)cc1Cl", "note": "(stereo not given)", "inhibition": "31.9% (active)"},
      {"smiles": "Cc1cc(OC(C)C(=O)NC2CC(C)(C)NC(C)(C)C2)c2c(C)cc(=O)oc2c1", "note": "(stereo not given)", "inhibition": "-2.7%"},
      {"smiles": "O=C(NC(=O)c1ccccc1)Nc1ccccc1O", "inhibition": "12.2%"},
      {"smiles": "C=CCC1(CC=C)CCCN1C(=O)c1cc(COc2ccc(-n3cncn3)cc2)on1", "inhibition": "29.2% (active)"},
      {"smiles": "COc1ccc(C2Nc3ccccc3C(=O)N2Cc2ccccc2)cc1Cn1nnc2ccccc21", "note": "(stereo not given)", "inhibition": "31.7% (active)"},
      {"smiles": "COc1ccc(C(=O)CSc2nnc(COc3ccccc3)n2Cc2ccco2)cc1", "inhibition": "19%"},
      {"smiles": "O=C(CN1CCN(C(=S)NC2CCCC2)CC1)Nc1ccc(Oc2ccccc2)cc1", "inhibition": "28.6% (active)"},
      {"smiles": "O=C(CSCc1ccc([N+](=O)[O-])cc1)NCCSCc1ccccc1", "inhibition": "35.4% (active)"},
      {"smiles": "O=C(CSc1nnc(-c2ccco2)o1)NCC(=O)c1ccccc1", "inhibition": "-14.8%"},
      {"smiles": "Cc1cc2c(cc1C)N(Cc1ccccc1)C1=NCCCN12", "inhibition": "20.8%"},
      {"smiles": "Cc1cc(Cl)ccc1OCCCC(=O)Nc1cccc(-n2cnnn2)c1", "inhibition": "27.4% (active)"},
      {"smiles": "O=C(Nc1ccccc1F)c1ccc2c(c1)OCO2", "inhibition": "-16.6%"},
      {"smiles": "Cc1ccccc1Nc1nnc(SCC(=O)c2cc3ccccc3o2)s1", "inhibition": "3.71%"},
      {"smiles": "CC(C)OCCCNc1ncnc2c1[nH]c1ccc(F)cc12", "inhibition": "39.2% (active)"},
      {"smiles": "O=[N+]([O-])c1ccc(N(CCO)Cc2ccccc2)c([N+](=O)[O-])c1", "inhibition": "23.3%"},
      {"smiles": "O=C(Nc1ccc2c(c1)OCO2)C1CC(c2c(F)cccc2Cl)=NO1", "note": "(stereo not given)", "inhibition": "8.85%"},
      {"smiles": "COc1ccc([N+](=O)[O-])cc1N(CC(O)CN(CC(C)C)CC(C)C)S(=O)(=O)c1ccc(C)cc1", "note": "(stereo not given)", "inhibition": "31.9% (active)"},
      {"smiles": "Cc1cccc(NC(=O)c2cccc(C(=O)Nc3cccc(C)c3C)n2)c1C", "inhibition": "37.8% (active)"},
      {"smiles": "CC(C)(C)NCc1cc(Br)ccc1OC1CCCC1", "inhibition": "23.2%"},
      {"smiles": "CCc1ccc(OCC2c3cc(OC)c(OC)cc3CCN2C(C)=O)cc1", "note": "(stereo not given)", "inhibition": "30% (active)"},
      {"smiles": "CC(C)(C)CC(C)(C)NCC(O)COCCOc1ccc(Br)cc1", "note": "(stereo not given)", "inhibition": "47.2% (active)"},
      {"smiles": "CC(=O)N1CCCc2cc(S(=O)(=O)N3CCCC(C(=O)N4CCN(c5cccc(Cl)c5)CC4)C3)ccc21", "note": "(stereo not given)", "inhibition": "69.6% (active)"},
      {"smiles": "C=CCNC(=O)COC(=O)c1ccccc1C(=O)N(C)C1CCCCC1", "inhibition": "-3.62%"},
      {"smiles": "CCN1/C(=C\\c2ccc3ccccc3[n+]2CC)Sc2cc(C)ccc21", "inhibition": "49.3% (active)"},
      {"smiles": "CC1(C)CC(CNCCC(c2ccc(F)cc2)c2ccco2)CCO1", "note": "(stereo not given)", "inhibition": "12.5%"}
    ]}
  ]
}
